Laboratory results as given in PubChem BioAssay AID1159580 (chemical genetic matrix, 2015).
In all, about 5,500 compounds went through this assay and about 2,000 (36%) were called active. Roughly 18% stayed inconclusive and do not appear here. No stated cut-off is given here; in the data, active means normalized growth mostly below about 0.91 (no sharp cut-off); inconclusive means no clear call, values can overlap the other calls; inactive means mostly above about 0.92. This is one part of the list.

Assay: chemical genetic growth profiling, strain panel (AID 1159580);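 further: tested at 20 µM; growth read once vehicle control cultures reached saturation at 30 °C; 1 = growth at the plate median or of vehicle wells; lower values mean less growth of the strain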
Conditions: S. cerevisiae deletion strains, growth OD

Measured: normalized growth

CN1Cc2c(ccc3c2OCO3)C2C(O)Cc3cc4c(cc3C21)OCO4 (stereo not given)
inactive: locus YAL013W, strain DEP1, hits give low values 0.992 | locus YBR021W, strain FUR4, hits give low values 0.939 | locus YBR229C, strain ROT2, hits give low values 1 | locus YCL029C, strain bik1, hits give low values 1.03 | locus YDL035C, strain GPR1, hits give low values 0.985 | locus YDL074C, strain BRE1, hits give low values 0.982 | locus YDL101C, strain DUN1, hits give low values 0.996 | locus YDL134C, strain PPH21, hits give low values 0.977 | locus YDL185W, strain tfp1, hits give low values 1.02 | locus YDL192W, strain arf1, hits give low values 0.999 | locus YDR101C, strain arx1, hits give low values 0.999 | locus YDR162C, strain NBP2, hits give low values 0.991 | locus YDR318W, strain mcm21, hits give low values 0.998 | locus YDR388W, hits give low values 0.987 | locus YDR502C, strain sam2, hits give low values 0.984 | locus YEL061C, strain CIN8, hits give low values 0.992 | locus YER110C, hits give low values 1.01 | locus YER155C, strain BEM2, hits give low values 0.997 | locus YER167W, strain BCK2, hits give low values 0.989 | locus YGL078C, strain dbp3, hits give low values 1.02 | locus YGL086W, strain mad1, hits give low values 0.989 | locus YGL248W, strain PDE1, hits give low values 0.995 | locus YGR078C, strain PAC10, hits give low values 0.998 | locus YGR135W, strain pre9, hits give low values 0.98 | locus YGR252W, strain gcn5, hits give low values 0.96 | locus YHR030C, strain SLT2, hits give low values 0.999 | locus YHR079C, strain IRE1 (second series), hits give low values 1.01 | locus YHR094C, strain hxt1, hits give low values 1.01 | locus YHR129C, strain ARP1, hits give low values 0.994 | locus YHR200W, strain rpn10, hits give low values 1 | locus YIL066C, strain RNR3, hits give low values 1 | locus YIL073C, strain SPO22, hits give low values 1.04 | locus YIL125W, strain kgd1, hits give low values 1.02 | locus YIR030C, strain dcg1, hits give low values 1 | locus YJL095W, strain BCK1, hits give low values 0.985 | locus YJL134W, strain LCB3, hits give low values 1.01 | locus YJL168C, strain set2, hits give low values 1 | locus YJL187C, strain SWE1 (second series), hits give low values 1 | locus YJR043C, strain POL32, hits give low values 1.01 | locus YJR075W, strain HOC1, hits give low values 0.983 | locus YKL009W, strain mrt4, hits give low values 1.01 | locus YKL068W, hits give low values 1 | locus YKL085W, strain MDH1 (second series), hits give low values 1.01 | locus YKL085W, strain MDH1, hits give low values 1.01 | locus YKL190W, strain CNB1, hits give low values 0.988 | locus YKR001C, strain vps1, hits give low values 0.997 | locus YLR039C, strain RIC1, hits give low values 0.977 | locus YLR058C, strain SHM2, hits give low values 0.992 | locus YLR102C, strain apc9, hits give low values 1.01 | locus YLR262C, strain YPT6, hits give low values 0.981 | locus YLR268W, strain sec22, hits give low values 1 | locus YLR330W, strain CHS5, hits give low values 1.01 | locus YLR342W, strain FKS1 (second series), hits give low values 0.982 | locus YLR371W, strain rom2, hits give low values 1.01 | locus YLR418C, strain cdc73, hits give low values 0.956 | locus YML016C, strain PPZ1, hits give low values 1 | locus YML032C, strain rad52, hits give low values 0.991 | locus YML124C, strain tub3, hits give low values 1.02 | locus YMR078C, strain ctf18, hits give low values 1.01 | locus YMR223W, strain ubp8, hits give low values 0.998 | locus YMR307W, strain GAS1, hits give low values 0.95 | locus YNL067W, strain RPL9B, hits give low values 0.994 | locus YNL128W, strain TEP1, hits give low values 0.996 | locus YNL233W, strain BNI4, hits give low values 1 | locus YNL250W, strain rad50, hits give low values 1.02 | locus YNL271C, strain bni1, hits give low values 1.02 | locus YNL298W, strain CLA4, hits give low values 1.03 | locus YNL307C, strain MCK1, hits give low values 1.02 | locus YNL322C, strain KRE1, hits give low values 0.999 | locus YNR052C, strain pop2, hits give low values 0.997 | locus YOL006C, strain TOP1, hits give low values 0.92 | locus YOL012C, strain htz1 1.21 | locus YOL147C, strain pex11, hits give low values 1 | locus YOR061W, strain CKA2, hits give low values 1 | locus YOR069W, strain VPS5, hits give low values 1 | locus YOR136W, strain idh2, hits give low values 1.04 | locus YOR144C, strain elg1, hits give low values 1.01 | locus YOR184W, strain ser1, hits give low values 0.984 | locus YOR316C, strain cot1, hits give low values 1.01 | locus YPL055C, strain LGE1, hits give low values 0.978 | locus YPR119W, strain clb2, hits give low values 1.01 | locus YPR141C, strain kar3, hits give low values 1.01 | locus YPR163C, strain tif3, hits give low values 1.04 | locus YPR167C, strain met16, hits give low values 1.01 | strain wtn01, hits give low values 1
